Among the data in PubChem BioAssay (NCI) are growth inhibition values, retold here.

Assay [1] is described as follows: NCI Yeast Anticancer Drug Screen. Data for the rad50 strain (AID 155).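 Note: 0% = growth of vehicle-only cultures of the same strain.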 Conditions: S. cerevisiae rad50 strain growth inhibition, active compounds read high. In outline:
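Genetically altered yeast (DNA repair pathway); compound treatment; growth inhibition vs vehicle ctrl.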

A short description of assay [2]: NCI Yeast Anticancer Drug Screen. Data for the mec2-1 strain (AID 157). As to conditions: S. cerevisiae mec2-1 strain, active compounds read high. In outline:
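Each compound was tested on mec2-1 yeast, a strain altered in DNA damage repair or cell cycle control. Growth inhibition is reported relative to vehicle.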

A short description of assay [3]: NCI Yeast Anticancer Drug Screen. Data for the sgs1 mgt1 strain (AID 161).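 Note: 0% = growth of cultures given vehicle only.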 Conditions: S. cerevisiae sgs1 mgt1 strain, active compounds read high. In outline: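 Genetically altered yeast, compound exposure, growth inhibition relative to vehicle.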
Assay [4] in a line: NCI Yeast Anticancer Drug Screen. Data for the cln2 rad14 strain (AID 165).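 Note: 0% = growth equal to vehicle treated cultures.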 Conditions: S. cerevisiae cln2 rad14 strain, active compounds read high. In outline:
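Test compounds were added to cln2 rad14 yeast cultures; inhibition of growth was then determined by comparison with vehicle treatment.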

Assay [5] in a line: NCI Yeast Anticancer Drug Screen. Data for the bub3 strain (AID 167). As to conditions: S. cerevisiae bub3 mutant strain, active compounds read high. In outline: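 Yeast carrying a defined mutation is treated with each compound, and growth is compared with that of vehicle-exposed cells to give inhibition.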
The nature of assay [6]: NCI Yeast Anticancer Drug Screen. Data for the mlh1 rad18 strain (AID 175). As to conditions: S. cerevisiae mlh1 rad18 strain growth inhibition, active compounds read high. A digest of the protocol:
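Inhibition values reflect reduced growth of mutant yeast versus vehicle-treated controls following compound exposure; the mutations affect DNA damage repair.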

Setting [7] is: at 5.0 µM (retest, dose inferred, filed as 0.5).
The mark [8] stands for this setting: at 50.0 µM (retest, dose inferred, filed as 5.0).

Structures are written as SMILES. This is part of a sample that, as a whole, favours compounds with a hit. Of some 79,000 tested, about 15% had one in any assay. A number with no mark means an inactive call. Calls of active or inactive are those of the source. Cut-off read from the data, not from the text of the source: active = growth inhibition above about 70%; inactive = the rest.

Turning to `CN(C)c1ccc(/C=C/c2cc[n+](C)c(/C=C/c3ccc(N(C)C)cc3)c2)cc1`, the growth inhibition in assay [1] (setting [7]) was 98% (active); in assay [1] (setting [8]) it was 96% (active); in assay [1] (at 50.0 µM) it was 91% (active); in assay [2] (setting [7]) it was 100% (active); in assay [2] (setting [8]) it was 95% (active); in assay [2] (at 50.0 µM), 93.3% (active). The growth inhibition is 98% (active) in assay [3] (setting [7]); 93% (active) in assay [3] (setting [8]); 93.2% (active) in assay [3] (at 50.0 µM); 99% (active) in assay [4] (setting [7]); 97% (active) in assay [4] (setting [8]); 92.8% (active) in assay [4] (at 50.0 µM). For the same compound, the growth inhibition in assay [5] (setting [7]) was 96% (active); in assay [5] (setting [8]), 95% (active); in assay [5] (at 50.0 µM), 91.8% (active); in assay [6] (setting [7]), 100% (active); in assay [6] (setting [8]), 96% (active); in assay [6] (at 50.0 µM) it was 91% (active).

For `Oc1c(Cl)cc(Cl)cc1C=NCC1CCC(CN=Cc2cc(Cl)cc(Cl)c2O)CC1` (stereo not given), the growth inhibition in assay [1] (setting [7]) was 60%; in assay [1] (setting [8]) it was 86% (active); in assay [1] (at 50.0 µM), 87.5% (active); in assay [2] (setting [7]), 41%; in assay [2] (setting [8]), 92% (active); in assay [2] (at 50.0 µM), 91% (active). Further, the growth inhibition is 67% in assay [3] (setting [7]); 96% (active) in assay [3] (setting [8]); 90.3% (active) in assay [3] (at 50.0 µM); 39% in assay [4] (setting [7]); 58% in assay [4] (setting [8]); 80.1% (active) in assay [4] (at 50.0 µM). Further, the growth inhibition is 73% (active) in assay [5] (setting [7]); 94% (active) in assay [5] (setting [8]); 88.4% (active) in assay [5] (at 50.0 µM); 72% (active) in assay [6] (setting [7]); 97% (active) in assay [6] (setting [8]); 85.8% (active) in assay [6] (at 50.0 µM).

In the case of `O=C(O)CCCOc1cc(-c2ccccc2F)nc2cc3c(cc12)OCO3`, the growth inhibition in assay [1] (setting [7]) is 11%; in assay [1] (setting [8]), 36%; in assay [1] (at 50.0 µM), 76.8% (active); in assay [2] (setting [7]) it was 3%; in assay [2] (setting [8]), 31%; in assay [2] (at 50.0 µM), 80.8% (active). The growth inhibition was 13% in assay [3] (setting [7]); 27% in assay [3] (setting [8]); 71% (active) in assay [3] (at 50.0 µM); 5% in assay [4] (setting [7]); 46% in assay [4] (setting [8]); 71.3% (active) in assay [4] (at 50.0 µM). Further, the growth inhibition was 9% in assay [5] (setting [7]); 47% in assay [5] (setting [8]); 77.9% (active) in assay [5] (at 50.0 µM); 7% in assay [6] (setting [7]); 52% in assay [6] (setting [8]); 54% in assay [6] (at 50.0 µM).

As to `N#CC1c2ccccc2C=CN1C(=O)CCCl` (stereo not given), the growth inhibition in assay [1] (setting [7]) was 7%; in assay [1] (setting [8]), 41%; in assay [1] (at 50.0 µM), 6.05%; in assay [2] (setting [7]), 2%; in assay [2] (setting [8]) it was 36%; in assay [2] (at 50.0 µM), 34.2%. The growth inhibition in assay [3] (setting [7]) was 11%; in assay [3] (setting [8]) it was 34%; in assay [3] (at 50.0 µM) it was 53.5%; in assay [4] (setting [7]), 8%; in assay [4] (setting [8]), 42%; in assay [4] (at 50.0 µM), 17.1%. In addition, the growth inhibition in assay [5] (setting [7]) is 15%; in assay [5] (setting [8]) it was 74% (active); in assay [5] (at 50.0 µM), 74.3% (active); in assay [6] (setting [7]), -11%; in assay [6] (setting [8]), 38%; in assay [6] (at 50.0 µM) it was 29.1%.

For `O=C(O)c1cc2c(s1)C(=O)c1sccc1C2=O`, the growth inhibition in assay [1] (setting [7]) is 37%; in assay [1] (setting [8]) it was 75% (active); in assay [1] (at 50.0 µM) it was 71.5% (active); in assay [2] (setting [7]), 33%; in assay [2] (setting [8]) it was 69%; in assay [2] (at 50.0 µM), 57.6%. The growth inhibition in assay [3] (setting [7]) was 39%; in assay [3] (setting [8]) it was 66%; in assay [3] (at 50.0 µM), 72% (active); in assay [4] (setting [7]) it was 12%; in assay [4] (setting [8]), 30%; in assay [4] (at 50.0 µM) it was 54.9%. For the same compound, the growth inhibition is 36% in assay [5] (setting [7]); 79% (active) in assay [5] (setting [8]); 71.2% (active) in assay [5] (at 50.0 µM); 39% in assay [6] (setting [7]); 79% (active) in assay [6] (setting [8]); 92.8% (active) in assay [6] (at 50.0 µM).

In the case of `CCC[CH2][Sn]1([CH2]CCC)[O]C2C(CO)OC(n3ccc(N)nc3=O)C2[O]1` (stereo not given), the growth inhibition is 46% in assay [1] (setting [7]); 97% (active) in assay [1] (setting [8]); 86.8% (active) in assay [1] (at 50.0 µM); 48% in assay [2] (setting [7]); 98% (active) in assay [2] (setting [8]); 89.7% (active) in assay [2] (at 50.0 µM). Also, the growth inhibition in assay [3] (setting [7]) was 83% (active); in assay [3] (setting [8]), 99% (active); in assay [3] (at 50.0 µM), 88.5% (active); in assay [4] (setting [7]), 71% (active); in assay [4] (setting [8]), 99% (active); in assay [4] (at 50.0 µM), 83.6% (active). For the same compound, the growth inhibition in assay [5] (setting [7]) was 89% (active); in assay [5] (setting [8]), 99% (active); in assay [5] (at 50.0 µM), 87.3% (active); in assay [6] (setting [7]), 26%; in assay [6] (setting [8]), 96% (active); in assay [6] (at 50.0 µM), 84.2% (active).

`O=Cc1ccc(-c2ccc(-c3ccc(CO)s3)o2)s1`: the growth inhibition in assay [1] (setting [7]) was 20%; in assay [1] (setting [8]) it was 62%; in assay [1] (at 50.0 µM) it was 17.2%; in assay [2] (setting [7]) it was 11%; in assay [2] (setting [8]), 45%; in assay [2] (at 50.0 µM) it was 4.65%. In addition, the growth inhibition in assay [3] (setting [7]) was 5%; in assay [3] (setting [8]), 77% (active); in assay [3] (at 50.0 µM), 44.5%; in assay [4] (setting [7]) it was 3%; in assay [4] (setting [8]), 33%; in assay [4] (at 50.0 µM) it was -8.55%. Besides, the growth inhibition in assay [5] (setting [7]) is 21%; in assay [5] (setting [8]), 53%; in assay [5] (at 50.0 µM), 16.5%; in assay [6] (setting [7]), 20%; in assay [6] (setting [8]), 84% (active); in assay [6] (at 50.0 µM), 65.3%.

For `O=C(O)c1cccc2cccc(-c3c4ccc(=O)c(O)c-4oc4c(O)c(O)ccc34)c12`, the growth inhibition in assay [1] (setting [7]) was 86% (active); in assay [1] (setting [8]), 96% (active); in assay [1] (at 50.0 µM), 87% (active); in assay [2] (setting [7]) it was 84% (active); in assay [2] (setting [8]) it was 97% (active); in assay [2] (at 50.0 µM), 90% (active). Also, the growth inhibition in assay [3] (setting [7]) is 93% (active); in assay [3] (setting [8]), 98% (active); in assay [3] (at 50.0 µM), 90% (active); in assay [4] (setting [7]) it was 62%; in assay [4] (setting [8]), 97% (active); in assay [4] (at 50.0 µM), 89% (active). Further, the growth inhibition in assay [5] (setting [7]) is 93% (active); in assay [5] (setting [8]), 97% (active); in assay [5] (at 50.0 µM), 87.5% (active); in assay [6] (setting [7]), 96% (active); in assay [6] (setting [8]), 95% (active); in assay [6] (at 50.0 µM), 85.7% (active).

`NCCCN(CCCN)CCCNCc1c2ccccc2c(CNCCCN(CCCN)CCCN)c2ccccc12`: the growth inhibition in assay [1] (setting [7]) is 88% (active); in assay [1] (setting [8]) it was 99% (active); in assay [1] (at 50.0 µM), 90.6% (active); in assay [2] (setting [7]), 62%; in assay [2] (setting [8]) it was 99% (active); in assay [2] (at 50.0 µM), 93% (active). Moreover, the growth inhibition was 67% in assay [3] (setting [7]); 98% (active) in assay [3] (setting [8]); 93.3% (active) in assay [3] (at 50.0 µM); 36% in assay [4] (setting [7]); 98% (active) in assay [4] (setting [8]); 92.7% (active) in assay [4] (at 50.0 µM). Further, the growth inhibition was 89% (active) in assay [5] (setting [7]); 99% (active) in assay [5] (setting [8]); 92.6% (active) in assay [5] (at 50.0 µM); 96% (active) in assay [6] (setting [7]); 99% (active) in assay [6] (setting [8]); 91.1% (active) in assay [6] (at 50.0 µM).

Regarding `O=[N+]([O-])/C(=C/c1ccccc1)c1ccccc1`, the growth inhibition in assay [1] (setting [7]) is 99% (active); in assay [1] (setting [8]), 99% (active); in assay [1] (at 50.0 µM), 99.6% (active); in assay [2] (setting [7]), 100% (active); in assay [2] (setting [8]) it was 99% (active); in assay [2] (at 50.0 µM), 99.7% (active). In addition, the growth inhibition in assay [3] (setting [7]) was 99% (active); in assay [3] (setting [8]), 97% (active); in assay [3] (at 50.0 µM), 99.7% (active); in assay [4] (setting [7]) it was 99% (active); in assay [4] (setting [8]), 99% (active); in assay [4] (at 50.0 µM), 98.7% (active). Further, the growth inhibition in assay [5] (setting [7]) is 100% (active); in assay [5] (setting [8]) it was 99% (active); in assay [5] (at 50.0 µM), 99.5% (active); in assay [6] (setting [7]) it was 99% (active); in assay [6] (setting [8]), 99% (active); in assay [6] (at 50.0 µM), 99.5% (active).
